Sampled rows, rich in hits. Any-hit rate of the full collection: about 22%.
CYP2C9 inhib: blocks human cytochrome P450 2C9; inhibition, % at 5 µM; actives 20% (n = 96,000); P11712; AID 777; CYP2C9 Supersomes, luciferin-H conversion, luminescence;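 active = blocking of liver enzyme CYP2C9 beyond about 50% at 5 µM, limit read from the data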
Target sequence (P11712 whole entry, looked up): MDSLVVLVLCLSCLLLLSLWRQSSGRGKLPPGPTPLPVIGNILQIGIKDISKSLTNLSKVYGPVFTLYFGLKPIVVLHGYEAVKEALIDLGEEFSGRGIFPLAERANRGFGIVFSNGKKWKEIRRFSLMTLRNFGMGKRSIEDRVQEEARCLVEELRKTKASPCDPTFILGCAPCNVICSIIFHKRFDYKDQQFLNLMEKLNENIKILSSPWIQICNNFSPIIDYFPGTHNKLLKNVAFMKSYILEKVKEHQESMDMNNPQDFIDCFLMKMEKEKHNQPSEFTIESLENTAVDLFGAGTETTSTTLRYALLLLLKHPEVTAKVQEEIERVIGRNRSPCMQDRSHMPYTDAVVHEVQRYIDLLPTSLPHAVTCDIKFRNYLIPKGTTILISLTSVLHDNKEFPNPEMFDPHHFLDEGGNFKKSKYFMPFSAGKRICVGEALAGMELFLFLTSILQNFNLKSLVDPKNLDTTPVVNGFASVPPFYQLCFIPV
CYP2C19 inh: blocks human cytochrome P450 2C19; P33261; CYP2C19 Supersomes, luciferin-H EGE luminescence, 30 min; actives 21% (n = 96,000); inhibition, % at 5 µM;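 active = CYP2C19 inhibition above a set limit at 5 µM in the primary screen, cut at about 50% in these data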;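 also: plate controls were negative control wells for no effect and 2.5 mM tranylcypromine positive control for full effect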
E-sel TNF inh: TNF alpha driven E-selectin expression inhibition; actives 0.71% (n = 120,000); inhibition, % at 2 µM; HUVEC TNFa-induced E-selectin immunofluorescence, high content;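 active = inhibition above the batch mean plus 3 SD, and confirmed as a hit on visual image review, cut at about 43% in these data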;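 also: 0% = TNF-stimulated DMSO wells and 100% = unstimulated control wells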
CYP2C9 act: CYP2C9 (human) activation; P11712; AID 1024; actives 1.4% (n = 96,000); activation factor at 5 µM; recombinant CYP2C9, luciferin-H conversion, luminescence; active compounds read high; factor 1 = untreated enzyme, 0 = blocked;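 active = activation factor of 2 or more for CYP2C9 at a 5 µM dose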;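 also: 0 = sulfaphenazole-blocked wells and 1 = vehicle-only wells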
cytoskel mod: cytoskeleton assembly modification; actives 0.18% (n = 91,000); inhibition, % at 2 µM; HUVEC TNFa F-actin phalloidin imaging, high content;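 active = inhibition above the batch mean plus 3 SD and confirmed as a hit by visual image inspection, cut at about 30% in these data, passing the limit was not always enough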
CYP2C19 act: activators of human cytochrome P450 2C19 | P33261 | 96,000 tested, under 10 active | AID 1025 | activation factor at 5 µM | recombinant CYP2C19, luciferin-H EGE luminescence; active compounds read high; 0 = fully inhibited enzyme, 1 = untreated enzyme;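 active = activation factor of at least 2 at 5 µM in the primary screen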;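 also: 0 = wells with 2.5 mM tranylcypromine and 1 = vehicle-only wells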
Numbers without * were called inactive; nt = no result given.

SMILES	CYP2C9 inhib	CYP2C19 inh	E-sel TNF inh	CYP2C9 act	cytoskel mod	CYP2C19 act
CCOC(=O)Cc1csc(SCC(=O)Nc2cc(Cl)ccc2Oc2ccccc2)n1	94*	91*	17	0.1	-4	0.1
CC(=O)N1C(=O)C2(C(C#N)=C(N)Oc3c2c(C)nn3-c2ccccc2)c2ccccc21 (stereo not drawn)	81*	39	nt	0.2	-13	0.6
CCOc1ccc(Cn2nnc(C(=O)NCc3ccc(OC)cc3)c2N)cc1	-10	-3	nt	1.1	-2	1
Cn1c(=O)c2c(nc(NCCc3ccccc3)n2Cc2ccc(F)cc2)n(C)c1=O	47	39	14	0.5	-7	0.6
O=C(COC(=O)c1cccs1)NCc1ccccc1	23	92*	-1	0.8	-12	0.1
Cc1ccc(-c2csc3ncnc(-n4cnc5ccccc54)c23)cc1	nt	nt	-40	nt	nt	nt
CC1CCc2c(sc3nc(CN4CCOCC4)nc(NS(=O)(=O)c4cccc([N+](=O)[O-])c4)c23)C1 (stereo not drawn)	84*	26	nt	0.2	-10	0.7
CCC1(C)Cc2ccccc2/C(=C/C(=O)N2CCCCC2)N1 (stereo not drawn)	25	21	-30	0.7	4	0.8
COc1ccccc1CNC(=O)C1CCN(S(=O)(=O)c2c(C)noc2C)CC1	-99	0	14	2*	2	1
O=C(c1cccc(Cl)c1)c1nn(-c2ccccc2)c(=O)cc1C(F)(F)F	28	42	-11	0.7	18	0.6
C=CCNC(=S)N/N=C/c1ccc(-c2cc(Cl)ccc2Cl)o1	-69	9	-27	1.7	-4	0.9
COc1ccc2c(c1)C(SCC(=O)NCCc1ccccc1)CC(C)(C)O2 (stereo not drawn)	nt	nt	13	nt	nt	nt
N#CCSc1nnc(Nc2ccccc2)s1	42	84*	-5	0.6	10	0.2
Cc1cc(NC(=O)c2cn(C3CCCCC3)c(=O)c3c2c2ccccc2n3C)no1	84*	60*	nt	0.2	-2	0.4
O=C(Nc1ccc(Cc2ccc(NC(=O)C3CC3)c(O)c2)cc1O)C1CC1	70*	13	-47	0.3	-8	0.9
Cc1[nH]c(=O)[nH]c(=O)c1S(=O)(=O)N1CCCC(C(=O)NCc2ccccc2Cl)C1 (stereo not drawn)	nt	nt	5	nt	nt	nt
CC(=O)Nc1ccc(S(=O)(=O)N2CCSC2c2ccccc2Cl)cc1 (stereo not drawn)	3	12	nt	1	-17	0.9
CCOC(=O)C(C(=O)OCC)C(C(=O)OCC)N1CCOCC1 (stereo not drawn)	53*	-3	28	0.5	8	1
CCOC(=O)C1CCCCN1Cc1ccc(C(F)(F)F)cc1 (stereo not drawn)	62*	97*	9	0.4	-19	0
O=C(NCCCCNC(=O)c1ccc(Br)s1)c1ccc(Br)s1	46	12	1	0.5	-12	0.9
O=C(NCc1ccccc1)N1CCN(c2ccc(F)cc2)CC1	nt	nt	-48	nt	6	nt
COc1ccc(NC(=O)C(C)NS(=O)(=O)c2ccccc2)cc1Cl (stereo not drawn)	34	87*	-2	0.7	-4	0.1
NC(=O)CCn1nc(-c2ccccc2)c2ccccc2c1=O	-10	16	nt	1.1	nt	0.8
Cc1cc(NC(=O)CSc2nnc(-c3ccco3)n2Cc2ccccc2)no1	nt	nt	11	nt	17	nt
Nc1nnnn1/N=C/c1cccc(Oc2ccccc2)c1	8	56*	nt	0.9	-9	0.4
SMILES	CYP2C9 inhib	CYP2C19 inh	E-sel TNF inh	CYP2C9 act	cytoskel mod	CYP2C19 act
Cc1cc(C)nc(SCC(=O)Nc2cc(C)on2)n1	-10	35	nt	1.1	-4	0.6
O=C(CSc1nnnn1-c1ccccc1)Nc1nsc(-c2ccc(Cl)cc2)n1	-177	75*	-12	2.8*	nt	0.3
COc1cc(OC)cc(-c2nnc(SCc3c(F)cccc3Cl)o2)c1	63*	47	nt	0.4	-8	0.5
COCCSc1ccccc1C(=O)Nc1cccnc1	14	8	6	0.9	-4	0.9
CCOCCCNC(=O)C1CCN(S(=O)(=O)c2c(C)noc2/C=C\c2ccc(OC)cc2)CC1	nt	nt	-3	nt	10	nt
COc1ccc(Cl)cc1S(=O)(=O)N1CCCC1	-97	43	3	2*	8	0.6
CCc1c(C)n([O-])c2c([n+]1=O)CCC2	-7	-1	0	1.1	-8	1
Oc1ccc(N2CCN(C(c3ccncc3)c3nnnn3C3CCCC3)CC2)cc1 (stereo not drawn)	48	52*	1	0.5	16	0.5
CCOc1cc(C(=S)N2CCC(O)CC2)ccc1OS(=O)(=O)c1ccc(Br)cc1	68*	87*	27	0.3	-9	0.1
COC(=O)c1cc2c(C)nn(-c3ccccc3)c2s1	10	52*	-18	0.9	-2	0.5
Cc1ccccc1-n1c(SCc2c(C)noc2C)nnc1-c1c[nH]c2ccccc12	8	4	-1	0.9	24	1
C/C(=N\NC(=O)c1ccccc1O)C1C(=O)c2ccccc2C1=O	90*	35	-22	0.1	21	0.6
O=C(/C=C/c1ccc(Br)o1)NCCCN1CCOCC1	nt	nt	-34	nt	nt	nt
COC(=O)C(C)NC(=O)C(C)NC(=O)OCc1ccccc1 (stereo not drawn)	13	13	nt	0.9	nt	0.9
COc1cnc(-c2ccccn2)nc1Oc1ccc(Cl)cc1	-4	0	nt	1	nt	1
Cc1nn(-c2ccccc2)c(=S)c2ccccc12	nt	nt	24	nt	nt	nt
Cc1cc(O)c(C(C)C)cc1NC(=O)c1cccc(Cl)c1	56*	60*	15	0.4	1	0.4
O=C1CC(Nc2ccc(N3CCOCC3)cc2)C(=O)N1C1CCCCC1 (stereo not drawn)	nt	nt	-20	nt	-9	nt
CCCCNC(=O)C1CC(=O)N(C2CCCC2)C1 (stereo not drawn)	7	10	-50	0.9	-3	0.9
COc1cccc2cc(C(=O)OC3CCN(C)CC3)c(=O)oc12	-8	-13	-16	1.1	nt	1.1
O=C(CCCCCNc1nc(=S)[nH]c2ccccc12)NCc1ccccc1Cl	nt	nt	2	nt	nt	nt
Cc1ccc(C(=O)CSc2nnc(C)s2)cc1	nt	nt	8	nt	nt	nt
O=C(Nc1ccncc1)c1ccccc1F	45	64*	nt	0.6	-17	0.4
CC1=C(C(=O)c2ccccc2)C(c2cn(-c3ccccc3)nc2-c2ccc(Cl)cc2)NC(=S)N1 (stereo not drawn)	35	5	30	0.6	nt	0.9
COC(=O)c1ccc(NC(=O)CN2C(=O)C3C4C=CC(C4)C3C2=O)cc1 (stereo not drawn)	24	11	nt	0.8	-24	0.9
CCOC(=O)c1c(NC(=O)CN2CCOCC2)sc2c1CCCC2=O	51*	18	-17	0.5	nt	0.8

Assay outcomes from PubChem BioAssay.
